A selection: hits, their analogues and other compounds. The true share with any hit is near 8%.
KB-V1 cytotox – qHTS assay for MDR1-selective chemotherapeutics: Primary screen using the drug-selected MDR subline cells KB-V1; KB-V1 MDR cells viability, CellTiter-Glo, 72 h; Potency, µM (highest dose often 46.1 µM), actives largely listed as cytotoxic; actives 3.4% (n = 400,000); further: nearly all actives have a fitted effect of over 60% in size
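Potencies derive from concentration-effect curves fitted to normalized luminescence (CellTiter-Glo) of KB-V1 cells treated for 72 h at 37 degrees C in phenol-red-free DMEM containing 10% FBS.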
KB-3-1 tox – qHTS assay for MDR1-selective chemotherapeutics: Primary screen using the parental adenocarcinoma cell KB-3-1. KB-3-1 viability, CellTiter-Glo ATP luminescence, 72 h. Potency, µM (doses to about 46.1 µM), usual class: cytotoxic. actives 1.4% (n = 400,000); further: nearly all actives have a fitted effect of over 60% in size
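Here the drug-naive KB-3-1 line serves as comparator for MDR sub-line selectivity; cells received compound titrations, 72 h at 37 °C, then CellTiter-Glo readout.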
HT1080-NT tox – qHTS for induction of synthetic lethality in tumor cells producing 2HG: qHTS for the HT-1080-NT fibrosarcoma cell line; HT-1080-NT fibrosarcoma viability, CellTiter-Glo ATP luminescence, 48 h; Potency, µM (top dose mostly 46.1 µM), usual class: cytotoxic; actives 1.6% (n = 360,000); AID 686970, 2013;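 further: NT is the 2HG producing partner of a matched IDH1 knockdown line; nearly all actives have a fitted effect of over 55% in size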
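Compounds were tested in concentration-response format on HT-1080-NT cells for 48 hours at 37 degrees C. Cell viability came from CellTiter-Glo luminescence; curves were classified by r2, response magnitude and activity.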
HT1080 IDH1KD tx – qHTS for induction of synthetic lethality in tumor cells producing 2HG: qHTS for the HT-1080-IDH1KD cell line | HT-1080 IDH1 knockdown viability, ATP luminescence, 48 h | actives 2% (n = 360,000) | AID 686971, 2013 | Potency, µM (series often up to 46.1 µM), hits mostly cytotoxic
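After a 2 h attachment period, IDH1KD HT-1080 cells took pin-transferred compound for 48 h at 37 °C; ATP-based luminescence after 10 min room-temperature reagent incubation reported viability.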
MCF10A rerep – A quantitative high throughput screen for small molecules that induce DNA re-replication in MCF 10a normal breast cells | actives 2.9% (n = 350,000) | Potency, µM (doses to about 46.1 µM), hits mostly activators | AID 624296, 2012 | MCF 10A DNA re-replication, Hoechst nuclear intensity, 48 h; further: nearly all actives have a fitted effect of over 50% in size
SW480 rereplic – A quantitative high throughput screen for small molecules that induce DNA re-replication in SW480 colon adenocarcinoma cells; SW480 DNA re-replication, Hoechst DNA content imaging, 48 h; Potency, µM (highest dose often 46.1 µM), hits mostly activators; actives 1.8% (n = 340,000); further: nearly all actives have a fitted effect of over 55% in size
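Treated cells incubate 48 hr (37 C, 5% CO2), are stained 40 min with Hoechst, and nuclear fluorescence is enumerated; a rise in nuclei with high DNA signal marks re-replication.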
A number is an active result; ! = a repeat was not active; [ ] = another dose, or the depositor's remark. The call rests on the fitted dose curve; in most records, active means well fitted curve in the direction sought with a large enough effect; inconclusive means small, poorly fitted or top-dose-only effect, or another doubt; inactive means no such curve, though single readings can be large; an effect the other way counts as inactive or inconclusive.

Screening O=C(c1ccc(S(=O)(=O)c2ccccc2Cl)c([N+](=O)[O-])c1)N1CCCCCC1 returned KB-V1 cytotox 2.3µM, KB-3-1 tox inconclusive, HT1080-NT tox inactive, HT1080 IDH1KD tx inactive, MCF10A rerep inconclusive and SW480 rereplic inconclusive.
For COC(=O)c1cc(NC(=O)c2cc(-c3ccc(C(F)(F)F)cc3)oc2C(F)(F)F)ccc1N1CCOCC1 the results were KB-V1 cytotox inconclusive, KB-3-1 tox inconclusive, HT1080-NT tox inactive, HT1080 IDH1KD tx inactive, MCF10A rerep inactive and SW480 rereplic 5.8µM.
`CN(CCCNC(=O)C1CCN(S(=O)(=O)c2cccc3nsnc23)CC1)Cc1ccccc1` gave KB-V1 cytotox inactive, KB-3-1 tox inactive, HT1080-NT tox inactive, HT1080 IDH1KD tx inactive, MCF10A rerep inactive and SW480 rereplic inactive.
`Cc1cccc(N2CCN(C(=O)CS(=O)(=O)c3cccc4nsnc34)CC2C)c1` (stereo not drawn) gave KB-V1 cytotox inconclusive and KB-3-1 tox inactive.
`COC(=O)C1=CN(Cc2ccccc2)C=C(C(=O)OC)C1c1ccc(OC)c(OC)c1` gave KB-V1 cytotox inactive, KB-3-1 tox inactive, HT1080-NT tox inactive, HT1080 IDH1KD tx inactive, MCF10A rerep inactive and SW480 rereplic inactive.
For CCCN(CCC)C(=O)c1cc(-c2ccc3c(c2)OCO3)nc2ccccc12 the results were KB-V1 cytotox 18µM, KB-3-1 tox inactive, HT1080-NT tox inactive, HT1080 IDH1KD tx inactive, MCF10A rerep inconclusive and SW480 rereplic inconclusive.
For CCOc1ccccc1NC(=O)Cn1c(=O)n(CCC(C)C)c(=O)c2cccnc21 the results were KB-V1 cytotox inactive and KB-3-1 tox inactive.
For CN(Cc1cnc2nc(N)nc(N)c2n1)c1ccc(C(=O)N[C@@H](CCC(=O)O)C(=O)O)cc1 the results were KB-V1 cytotox 0.029µM!, KB-3-1 tox 0.065µM!, HT1080-NT tox 0.0052µM!, HT1080 IDH1KD tx 0.046µM!, MCF10A rerep inactive and SW480 rereplic inconclusive.
For C[C@@H]1CN([C@@H](C)CO)C(=O)CCCn2cc(nn2)CO[C@H]1CN(C)C(=O)Oc1ccccc1 the results were KB-V1 cytotox inconclusive, KB-3-1 tox inconclusive, HT1080-NT tox inactive and HT1080 IDH1KD tx inactive.
Screening Cc1ccn2c(NC3CCCC3)c(-c3ccsc3)nc2c1 returned KB-V1 cytotox inconclusive, KB-3-1 tox inactive, HT1080-NT tox inactive, HT1080 IDH1KD tx inactive, MCF10A rerep inactive and SW480 rereplic inactive.
For CSc1cccc(CN2CCN(Cc3ccc(F)c(F)c3)C(CCO)C2)c1 (stereo not drawn) the results were KB-V1 cytotox inactive, KB-3-1 tox inactive, HT1080-NT tox inactive, HT1080 IDH1KD tx inactive, MCF10A rerep inactive and SW480 rereplic inconclusive.
`O=C(Nc1ccccc1)Nc1ccc(F)c([N+](=O)[O-])c1` gave KB-V1 cytotox inconclusive, KB-3-1 tox inconclusive, HT1080-NT tox inactive, HT1080 IDH1KD tx inactive, MCF10A rerep 14.6µM and SW480 rereplic inactive.
`CC1CC/C(=C\c2ccc3c(c2)OCO3)C(=O)/C1=C/c1ccc2c(c1)OCO2` (stereo not drawn) gave KB-V1 cytotox inactive, KB-3-1 tox 26µM, HT1080-NT tox inconclusive, HT1080 IDH1KD tx inconclusive, MCF10A rerep 7.3µM and SW480 rereplic inconclusive.
For COc1ccc(-c2csc(Cc3nnc(N4CCOCC4)n3-c3ccccc3)n2)cc1OC the results were KB-V1 cytotox inactive, KB-3-1 tox inactive, HT1080-NT tox inactive[9.24 µM], HT1080 IDH1KD tx inconclusive, MCF10A rerep inactive and SW480 rereplic inactive.
For O=C(COC(=O)c1ccccc1OCCOc1ccccc1)Nc1ccccc1Br the results were KB-V1 cytotox inactive and KB-3-1 tox inactive.
Screening O=C(CSc1nnc2scc(-c3ccccc3)n12)N1CCN(Cc2ccccc2)CC1 returned KB-V1 cytotox 5.8µM, KB-3-1 tox inactive, HT1080-NT tox inactive, HT1080 IDH1KD tx inactive, MCF10A rerep inactive and SW480 rereplic inactive.
`CCOc1ccc(CC2c3cc(OCC)c(OCC)cc3CCN2C(=O)c2cc(OC)c(OC)c(OC)c2)cc1OCC` (stereo not drawn) gave KB-V1 cytotox inconclusive, KB-3-1 tox inactive, HT1080-NT tox inactive, HT1080 IDH1KD tx inactive, MCF10A rerep inconclusive and SW480 rereplic inactive.
Cc1nc2c(c(C)c1CCC(=O)NCc1ccc(Cl)cc1)c(=O)n(C)c(=O)n2C was read as KB-V1 cytotox inactive and KB-3-1 tox inactive.
`Cc1cc(C)c2nc(N(Cc3cccnc3)C(=O)Cc3ccccc3)sc2c1` gave KB-V1 cytotox inactive and KB-3-1 tox inactive.
Screening CCCCc1c(-c2ccccc2OC)ncn1CCc1ccc(Cl)cc1 returned KB-V1 cytotox 11.6µM, KB-3-1 tox inconclusive, HT1080-NT tox inconclusive and HT1080 IDH1KD tx inconclusive.
Screening COc1cc(/C=N/Nc2snc(SC)c2C#N)cc(OC)c1OC returned KB-V1 cytotox inactive, KB-3-1 tox inconclusive, HT1080-NT tox inconclusive, HT1080 IDH1KD tx 4.6µM, MCF10A rerep inconclusive and SW480 rereplic inactive.
`N#C/C(=C(/O)c1cccs1)c1nc2ccccc2[nH]1` gave KB-V1 cytotox inconclusive, KB-3-1 tox inactive, HT1080-NT tox inactive, HT1080 IDH1KD tx inactive, MCF10A rerep 18.4µM and SW480 rereplic 16.4µM.
`COc1ccc2[nH]cc(CCN=C(NC(=O)c3ccccc3OC)Nc3nc(C)cc(C)n3)c2c1` gave KB-V1 cytotox inconclusive and KB-3-1 tox inactive.
Screening Cc1cc(C)cc(NS(=O)(=O)c2ccc(-c3cnc(C4CC4)o3)cc2)c1 returned KB-V1 cytotox 4.1µM, KB-3-1 tox 1.2µM, HT1080-NT tox 1.3µM, HT1080 IDH1KD tx 0.65µM, MCF10A rerep inconclusive and SW480 rereplic inactive.
Screening Cc1cccc(Nc2nnc(SC/C(O)=C(\C#N)c3nc4ccccc4[nH]3)s2)c1C returned KB-V1 cytotox inactive, KB-3-1 tox inactive, HT1080-NT tox inactive, HT1080 IDH1KD tx inactive, MCF10A rerep 13µM and SW480 rereplic inconclusive.
Screening Cn1c(CSc2nnc(SCc3ccccc3)s2)nc2ccccc21 returned KB-V1 cytotox 16.4µM, KB-3-1 tox inactive, HT1080-NT tox inactive, HT1080 IDH1KD tx inactive, MCF10A rerep inactive and SW480 rereplic inactive.
For C[C@H]1C[C@@H]2[C@@H]([C@@H](O)C[C@@]3(C)[C@H]2CC[C@]3(O)C(=O)CO)[C@@]2(C)C=CC(=O)C=C12 the results were MCF10A rerep inactive and SW480 rereplic inactive.
